# Screens from PubChem.
# KinaseGlo FLuc = Counterscreen for Luciferase (Kinase-Glo TM) Inhibition | Luciferin 4-monooxygenase (Photuris pensylvanica), Q27757 | Kinase-Glo luciferase, ATP luminescence, 8 min | Potency, µM (series often up to 38.3 µM), actives largely listed as inhibitors | actives 0.28% (n = 200,000) | AID 1379, 2008; further: nearly all actives have a fitted effect of over 60% in size
#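 Light output from Kinase-Glo luciferase with luciferin and 10 uM ATP in 50 mM imidazole pH 7.2, KCl, MgCl2, Tween 20, BSA; compound pin-delivered, 8-min ambient incubation, then luminescence read.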
# RORgamma inh = qHTS for inhibitors of ROR gamma transcriptional activity; Nuclear receptor ROR-gamma (Mus musculus), P51450; Drosophila S2 Gal4-RORgamma UAS-luciferase reporter, 20 h; Potency, µM (titrated, usually from 53.6 µM), usual class: inhibitors; actives 5.4% (n = 310,000); AID 2551, 2010; further: nearly all actives have a fitted effect of over 60% in size
# Target sequence (P51450 whole entry, looked up, the tested form may be a part): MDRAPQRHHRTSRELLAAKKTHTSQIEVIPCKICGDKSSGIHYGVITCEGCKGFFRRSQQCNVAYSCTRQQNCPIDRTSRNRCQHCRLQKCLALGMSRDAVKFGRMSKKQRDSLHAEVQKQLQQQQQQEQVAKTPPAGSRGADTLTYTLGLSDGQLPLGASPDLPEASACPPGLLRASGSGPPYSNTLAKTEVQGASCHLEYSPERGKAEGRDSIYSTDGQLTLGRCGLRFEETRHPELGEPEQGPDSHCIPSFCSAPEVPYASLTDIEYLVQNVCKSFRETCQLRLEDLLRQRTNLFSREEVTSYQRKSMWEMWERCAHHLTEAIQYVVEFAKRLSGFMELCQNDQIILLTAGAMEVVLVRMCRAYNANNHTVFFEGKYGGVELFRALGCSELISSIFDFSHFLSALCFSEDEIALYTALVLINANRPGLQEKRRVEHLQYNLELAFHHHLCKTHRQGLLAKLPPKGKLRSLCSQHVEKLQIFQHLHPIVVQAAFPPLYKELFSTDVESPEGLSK
#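 Stable Schneider cell line, Gal4 DNA-binding domain fused to ROR gamma, UAS-luciferase. Cmpd 1 hr RT → CuSO4 700 uM final → 20 hr RT → luciferase reagent 10 min → luminescence.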
# Gal4-VP16 FLuc = VP16 counterscreen qHTS for inhibitors of ROR gamma transcriptional activity; AID 2546, 2010; actives 3.5% (n = 310,000); Potency, µM (doses to about 53.6 µM), actives largely listed as inhibitors; Drosophila S2 Gal4-VP16 UAS-luciferase, luminescence, 20 h;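 further: Gal4-VP16 expression switched on by copper sulfate through the metallothionein promoter; nearly all actives have a fitted effect of over 50% in size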
# Numbers stand for hits; i = inactive; ? = inconclusive; nt = not tested or not shown; [ ] = another dose, or the depositor's remark. Sampled rows, rich in hits. Any-hit rate of the full collection: about 6.4%. The call rests on the fitted dose curve; in most records, active means well fitted curve in the direction sought with a large enough effect; inconclusive means small, poorly fitted or top-dose-only effect, or another doubt; inactive means no such curve, though single readings can be large; an effect the other way counts as inactive or inconclusive.
SMILES,KinaseGlo FLuc,RORgamma inh,Gal4-VP16 FLuc
COc1ccc(-c2[nH]ncc2CN2CCC(N3CCSCC3)CC2)cc1F,i,i,i
O=C(Nc1ccc(Br)cc1)c1cccn1-c1ncc(C(F)(F)F)cc1Cl,i,?,i
CCCCCCCc1nc2sc3c(c2c(=O)n1N)CC(C)(C)OC3,nt,i,i
CC12CCC(C(=O)N(CSC(=S)N/N=C\c3ccccc3Cl)C1=O)C2(C)C (centres undefined),i,?,i
Cc1ccc(C(C(=O)NCc2ccco2)N(C(=O)CNC(=O)c2cccs2)c2c(C)cc(C)cc2C)cc1 (centres undefined),i,?,i
Cc1c(Cl)cccc1NC(=S)NNc1ncc(C(F)(F)F)cc1Cl,i,16µM,?
S=C(Nc1ccc2[nH]ccc2c1)NC1CCCCC1,nt,11µM,i
Cc1ccc(O)c(NC(=S)NC(=O)Cc2ccc(Cl)cc2)c1,nt,13µM,11µM
N/C(=N\c1nc2ccccc2o1)NC(=O)c1ccccc1,i,7.08µM,i
Cc1ccc(C(=O)N(CC#N)CC#N)cc1C,i,i,i
CCOC(=O)c1sc(NC(=O)c2sccc2C)cc1C,11µM,?,i
Cc1cc(Cl)ccc1OCC(=O)NNC(=O)c1ccco1,nt,i,i
CCOC(=O)CSc1cccc2cccnc12,i,?,10µM
O=c1[nH]c(CN2CCc3ccccc3C2)nc2ccccc12,i,i,i
CC1CN(C(=S)NC(=O)c2ccccc2)CC(C)O1 (centres undefined),nt,3.55µM,3.16µM
COc1ccc(NC(=S)N2CCC(C(=O)c3ccc(OC)cc3)CC2)cc1,nt,i,i
Cc1ccc(C(C[N+](=O)[O-])n2nc(C)cc2C)cc1 (centres undefined),i,i,i
Cc1cc(C)n2nc(C(=O)N/N=C/c3c4ccccc4cc4ccccc34)nc2n1,i,35µM,18µM
CC(C)(C)OC(=O)N[C@@H](Cc1ccccc1)c1nnc(SCC(=O)O)o1,i,i,i
COc1ccc(NC(=S)Nc2ccc(OCc3ccccc3)cc2)c(OC)c1,i,7.1µM,7.1µM
COc1ccc(C(=O)NC(=S)N2CCN(c3ccccc3OC)CC2)cc1,nt,2µM,?
COc1ccc(-c2noc(=O)n2Cc2ccccc2F)cc1,nt,i,i
COc1cc2ncnc(Nc3cccc(Br)c3)c2cc1OC,i,?,i
CC(=O)Nc1ccc(S(=O)(=O)Oc2ccc(N3C(=O)C4CCCCC4C3=O)cc2)cc1 (centres undefined),i,?,13µM
O=C(NCc1ccccc1Cl)C1CCC(=O)N(CCCN2CCCC2=O)C1 (centres undefined),nt,i,i
SMILES,KinaseGlo FLuc,RORgamma inh,Gal4-VP16 FLuc
O=C(CS(=O)(=O)c1cn(Cc2ccc(F)cc2)c2ccccc12)N1CCCCC1,i,i,i
O=C(CCn1cccc(C(F)(F)F)c1=O)Nc1cccc(C(F)(F)F)c1,nt,i,i
CN(C)S(=O)(=O)c1ccc(NC(=O)c2ccccn2)cc1,i,i,?
Cc1ccsc1C(=O)Nc1nc2ccccc2[nH]1,nt,2µM,7.1µM
CCOc1ccc2c(c1)C(=NNC(=O)c1ccncc1)c1cc(OCC)ccc1-2,i,1.1µM,0.89µM
CCOC(=O)c1c(C)[nH]c(C)c1C(=O)COC(=O)/C=C/c1cccc(Cl)c1,i,i,i
CCOC(=O)c1cc(-c2ccncc2)nc2c1c(C)nn2C,i,i,i
O=C(NNC1=C(C(=O)C(F)(F)F)CCC1)c1ccccc1O,i,11µM,?
COc1ccc(/C=N/OCC(=O)Nc2cc(C)on2)cc1OC,nt,i,i
CCOC(=O)C1=C(C)N=C2c3ccccc3C(=O)C2C1c1ccc(Cl)cc1 (centres undefined),i,i,i
COC(=O)c1cc(S(=O)(=O)N2c3ccccc3CC2C)cn1C (centres undefined),nt,i,i
COC(=O)C1=C[C@@H](C(=O)OC)C2C3=C(C(=O)[C@@]2(C)NC(=O)c2ccccc2)[C@H](C)n2c(=O)n(-c4ccccc4)c(=O)n2[C@@H]3C1 (some centres undefined),nt,i,i
O=C(CCCN1C(=O)/C(=C/c2cccc(Br)c2)SC1=S)Nc1ccccn1,i,?,i[0.365 µM]
Cn1c(-c2sc(=S)n(-c3ccccc3)c2N)nc2ccccc21,i,7.94µM,i
CC(=O)c1ccc(-c2c(C3C4C=CCCC4(C)C(=O)N3Cc3ccccc3)ccc3ccccc23)cc1 (centres undefined),nt,?,i
O=C(N/N=C/c1ccco1)C1COc2ccccc2O1 (centres undefined),i,i,i
CCC1(C)Cc2c(sc3nc(NC)n(C)c(=O)c23)CO1 (centres undefined),i,i,i
COC(=O)C1=C(CN2CCc3ccccc32)NC(=O)NC1c1cc(C)ccc1C (centres undefined),i,i,i
NNC(=O)c1cc2c(ccc3ccccc32)o1,i,i,i[10 µM]
O=C(NN=C(Cc1ccccc1)Cc1ccccc1)c1ccc(F)cc1,i,?,?
O=C(COc1ccc(S(=O)(=O)N2CCOCC2)cc1Cl)NCC1CCCO1 (centres undefined),nt,i,i
